Source: PubChem BioAssay
Most compounds without a hit are left out; they make up all but 0.92% or so of the library.
Mtb hypoxia inh – inhibitors of hypoxia-regulated fluorescent reporter in Mycobacterium tuberculosis. AID 1159583. 300,000 tested, 0.1% active. fluorescence inhibition, % (test concentration not listed). M. tuberculosis hypoxia-regulated fluorescent reporter, fluorescence; in the data active means fluorescence inhibition mostly above about 23%, no sharp cut-off; inactive means mostly below about 17%
Mtb bLac sens – beta-lactam sensitization of Mtb H37Rv; M. tuberculosis H37Rv growth with meropenem, percent inhibition; inhibition, % at 25 µM; 330,000 tested, 0.27% active; AID 434955; call rule not given here;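 further: growth measured after seven days incubation then overnight dye step; 0% = bacteria only wells and 100% = bacteria with antibiotic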
RecA splice inh – blocks M. tuberculosis RecA intein splicing; cell-free RecA intein splicing, fluorescence; inhibition, % (no concentration beside the values); P9WHJ3; 290,000 tested, 0.75% active; in the data active means inhibition above about 30%; inconclusive means no clear call, values can overlap the other calls;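 further: 0% = vehicle wells and 100% = reference inhibitor control wells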
Rv3671c inh – inhibitors of M. tuberculosis serine protease Rv3671c | AID 2606 | 320,000 tested, 0.048% active | P9WHR9 | inhibition, % at 5.96 µM; in the data active means inhibition above about 38%;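 further: extracellular domain of Rv3671c used as enzyme; 0% = enzyme with DMSO and 100% = no enzyme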
Mtb UGM inh – Mtb UDP-galactopyranose mutase inhibition; P9WIQ1; purified UGM, fluorescence polarization probe displacement; inhibition, % at 10 µM; 320,000 tested, 0.06% active; AID 504406; in the data active means inhibition above about 10%, passing the limit was not always enough; inconclusive means no clear call, values can overlap the other calls
Target sequence (P9WIQ1 whole entry, looked up): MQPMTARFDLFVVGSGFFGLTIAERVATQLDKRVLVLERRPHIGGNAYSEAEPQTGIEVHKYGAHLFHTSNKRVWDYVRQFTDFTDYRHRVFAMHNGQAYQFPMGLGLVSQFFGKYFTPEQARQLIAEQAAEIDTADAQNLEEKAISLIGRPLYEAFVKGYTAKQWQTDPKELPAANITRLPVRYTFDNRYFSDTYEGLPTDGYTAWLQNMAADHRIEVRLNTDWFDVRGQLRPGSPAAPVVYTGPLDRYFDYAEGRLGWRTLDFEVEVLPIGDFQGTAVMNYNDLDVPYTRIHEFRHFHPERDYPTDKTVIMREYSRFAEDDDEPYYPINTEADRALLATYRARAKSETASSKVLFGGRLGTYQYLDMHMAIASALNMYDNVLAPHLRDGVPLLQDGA
FadD28 FP inh – blocks FadD28 binding to the bisubstrate probe | AID 588549 | inhibition, % at 12.5 µM | 360,000 tested, 0.22% active | fluorescence polarization; in the data active means inhibition above about 8.5%, passing the limit was not always enough; inconclusive means no clear call, values can overlap the other calls
* marks the source's active call; other numbers are inactive results; ? = inconclusive; . = not tested or not shown.

SMILES	Mtb hypoxia inh	Mtb bLac sens	RecA splice inh	Rv3671c inh	Mtb UGM inh	FadD28 FP inh
COc1ccc(OC)c(S(=O)(=O)N2CCC3(CC2)OCCN3S(=O)(=O)c2cccs2)c1	-1.7	-8.3	1.0	6.9	0.2	10.0*
Cn1c(SCc2cccc(F)c2)nnc1-c1cnccn1	13.5	-3.1	0.6	6.6	-2.2	1.3
CN1CCSc2ccc(C(=O)NCc3cccc(Br)c3)cc21	7.1	-3.1	-6.6	2.9	-5.5	-3.3
COC(=O)c1c(C)oc2ccc(N(C(=O)c3ccncc3)S(=O)(=O)c3ccc4ccccc4c3)cc12	9.8	7.3	38.4*	-13.6	1.1	-2.3
O=S(=O)(O)c1cccc(N=Nc2c(O)ccc3ccccc23)c1	35.8*	10.1	-0.9	-19.6	0.8	3.4
Cc1ccc(NC(=O)COC(=O)/C=C/c2cccc(Cl)c2)cc1S(=O)(=O)N1CCOCC1	6.8	-2.0	4.4	-75.2	1.5	-0.6
CCN(CC)C(=O)CS(=O)(=O)CC(=O)Nc1cc(OCCOC)c(Cl)cc1Cl	2.6	-7.4	.	-0.3	-0.7	-0.7
CCc1cccc2c(C(=O)COC(=O)c3cnc(C)cn3)c[nH]c12	11.2	1.0	.	3.1	-0.1	13.0*
COCCCNC(=O)Cn1cc(/C=C2\C(=O)NC(=O)N(c3ccccc3F)C2=O)c2ccccc21	4.0	7.6	2.7	1.5	22.7*	2.8
CC(=O)C(=Nc1ccc(Cl)cc1Cl)NNc1cccc(Cl)c1	.	93.8	33.8*	-4.2	-0.4	0.1
COCCNC(=O)Cn1cc(/C=C2\C(=O)NC(=O)N(c3ccccc3F)C2=O)c2ccccc21	-5.5	1.8	-3.6	-10.6	14.9*	2.0
CCSc1nc(O)cc(=O)n1CC	.	3.7	1.6	0.3	4.6	-4.1
Cn1nc(C(C)(C)C)cc1C(=O)O	4.3	6.9	3.9	-3.9	-1.6	-0.3
O=C(N=c1ccn(-c2nc3ccccc3nc2NS(=O)(=O)c2ccc(Cl)cc2)cc1)c1ccccc1Cl	3.8	-6.8	-6.9	1.4	34.1*	.
c1ccc(CSc2nnnn2-c2ccccc2)cc1	9.8	1.3	5.3	-0.3	-0.1	0.4
COc1ccc(C=NN(Cc2ccccc2)c2ccccc2)cc1O	10.1	.	.	.	.	.
Cn1c(=O)cc(OCC(=O)N2CCN(Cc3ccc4c(c3)OCO4)CC2)c2ccccc21	2.7	-2.3	-0.5	-3.5	-1.5	-2.9
CCOC(=O)/C(C#N)=C\c1ccc(O)c(OC)c1	6.4	-2.5	40.4*	-6.6	0.7	0.9
CN1CCS/C1=C/C=C1\SC(=S)N(CC(=O)O)C1=O	58.4*	-2.3	-4.5	-3.9	-13.3	-1.4
N#CC(=NNc1cccc(F)c1)C(=N)N1CCCCCC1	2.0	.	.	.	.	.
COc1ccc(Nc2oc(COc3ccc(OC)cc3)nc2C#N)cc1	12.4	-8.8	7.4	-2.1	2.0	-1.0
COc1ccc2[nH]c(=O)c(CN(C3CCCCC3)C(c3nnnn3Cc3ccco3)C(C)C)cc2c1 (stereo not drawn)	.	19.9	33.2*	-6.6	-1.5	0.4
COc1ccccc1CC(=O)Nc1ccc(S(=O)(=O)N2CCOCC2)cc1	0.8	-2.0	1.3	-13.9	-0.3	-2.8
Cc1cccc(C(=O)Nc2sc(-c3ccccc3)cc2C(=O)O)c1	-19.7	87.8	1.2	14.3	3.5	24.2*
COc1ccc(-c2nc3c4c(ncn3n2)-c2ccccc2CC42CCCC2)cc1	.	9.5	-1.4	-7.9	4.9	-0.7
SMILES	Mtb hypoxia inh	Mtb bLac sens	RecA splice inh	Rv3671c inh	Mtb UGM inh	FadD28 FP inh
COc1cc(/C=C2\SC(=O)N(CC(=O)Nc3cccc(C)c3)C2=O)ccc1OC(C)C(=O)O (stereo not drawn)	9.5	1.9	1.3	-3.1	-1.1	81.2*
CCN(CC)c1ccc(NC2CC(=O)N(CCc3ccc(OC)cc3)C2=O)cc1 (stereo not drawn)	6.7	3.2	-4.3	1.0	-1.6	8.7*
C/C(Cl)=C/Cn1c(NCCCn2ccnc2)nc2c1c(=O)[nH]c(=O)n2C	.	-3.7	0.4	-4.4	3.8	-1.3
CCc1noc(C)c1C(=O)NNC(=O)COc1ccc(C)cc1	-5.6	-13.3	.	5.0	1.4	20.2*
O=C(CC1C(=O)N(c2ccccc2)C(=O)N1Cc1ccco1)Nc1ccccc1 (stereo not drawn)	11.4	-0.1	-0.1	1.1	-1.3	0.3
COc1ccc(Oc2c(OC)cc([N+](=O)[O-])c3ncccc23)cc1	6.6	.	.	.	.	-2.7
